Source: PubChem BioAssay
T cruzi growth-1: inhibitors of T. cruzi proliferation; T. cruzi beta-gal in NIH3T3, GalScreen luminescence, 90 h; inhibition, % at 8.34 µM; actives 5.9% (n = 77,000); AID 624255;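 active = mean inhibition above about 93%, with at least 55% of replicates each passing it, limit read from the data, passing the limit was not always enough; inconclusive = only one of those two conditions holds; inactive = neither condition holds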
Pf Dd2 growth: blocks growth of Plasmodium falciparum Dd2 parasites | P. falciparum Dd2 growth, SYBR Green, 72 h; stronger effect = lower value | activity change, % at 10 µM | actives 2.3% (n = 94,000) | AID 1159554; in the data active = activity change below about -80%; inconclusive = no clear call, values can overlap the other calls
C diff HTS: C. difficile growth inhibition; Clostridium difficile clinical isolate growth, OD600, 24 h; stronger effect = lower value; growth activity, negative = inhibition, % at 16 µg/mL (by protocol); actives 0.25% (n = 86,000); AID 1259249;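 active = mean growth activity at or below -80% and every replicate also at or below -80%; inconclusive = mean at or below -80% but some replicate above -80%; inactive = mean growth activity above -80%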;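 also: 0% = DMSO wells and -100% = levofloxacin 16 µg/mL wells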
T cruzi growth-2: blocks T. cruzi growth in NIH3T3 host cells | shares compounds with T cruzi growth-1 | AID 651739 | actives 72% (n = 5,600) | T. cruzi beta-gal in NIH3T3, GalScreen luminescence, 90 h | inhibition, % at 8.35 µM;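 active = mean replicate inhibition above about 95% and at least 55% of replicates individually reaching it, limit read from the data; inconclusive = only one of the two criteria is met; inactive = neither criterion is met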
T cruzi growth-3: inhibitors of T. cruzi proliferation | actives 21% (n = 5,600) | shares compounds with T cruzi growth-1 | T. cruzi beta-gal in NIH3T3, GalScreen luminescence, 90 h | inhibition, % at 2.09 µM;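 active = mean inhibition above about 95%, with at least 55% of replicates also reaching it, limit read from the data; inconclusive = meets just one of the two conditions; inactive = meets neither condition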;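 also: plate controls were neutral control median for no effect and positive control median for full effect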
NIH3T3 tox: cytotoxicity in mouse NIH/3T3 fibroblasts | shares compounds with T cruzi growth-1 | cytotoxicity (signal decrease), % at 8.35 µM | actives 14% (n = 5,600) | NIH/3T3 viability, CellTiter-Glo ATP luminescence, 90 h | AID 651742;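 active = mean signal decrease across replicates above about 35% based on untreated-well scatter, with enough replicates individually passing, limit read from the data; inconclusive = no rule stated though some were filed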;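 also: 0% = median of neutral control wells and 100% = median of positive control wells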
3T3 cytotox 2: NIH/3T3 (mouse) viability loss. NIH/3T3 viability, CellTiter-Glo ATP luminescence, 90 h. actives 56% (n = 5,600). inhibition, % at 24.9 µM. shares compounds with T cruzi growth-1;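 active = mean loss of cell viability signal at or above a set limit, and enough replicates individually reaching it; inconclusive = meets only the mean limit or only the replicate share; inactive = meets neither condition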;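 also: 0% = median of neutral control wells and 100% = median of positive control wells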
* hit, by the source's call; ? = inconclusive; / = not tested or not shown. An excerpt weighted towards active compounds, which were near 6.8% of everything screened.

SMILES	T cruzi growth-1	Pf Dd2 growth	C diff HTS	T cruzi growth-2	T cruzi growth-3	NIH3T3 tox	3T3 cytotox 2
CN(C)CC(=O)N1[C@H](C#N)[C@H](c2ccc(C#CC3CCCC3)cc2)[C@H]1CO	99*	-30	-3	96*	66	-9	106*
C[C@@H]1CN([C@H](C)CO)C(=O)CCCn2cc(nn2)CO[C@@H]1CN(C)C(=O)Nc1ccc(C(C)(C)C)cc1	122*	1	-2	101*	-47	-2	6
C[C@H](CO)N1C[C@H](C)[C@@H](CN(C)C(=O)c2ccncc2)OCCCC[C@H](C)Oc2ccc(NS(=O)(=O)c3ccc(Cl)cc3)cc2C1=O	15	-42	/	/	/	/	/
COc1ccc(NC(=O)N(C)C[C@@H]2OCc3ccccc3-c3ccccc3C(=O)N([C@@H](C)CO)C[C@@H]2C)cc1	25	-31	/	/	/	/	/
CN1c2ccc(-c3cccc(C#N)c3)cc2[C@@H]2[C@@H](CCN2C(=O)C2CC2)[C@H]1CO	/	-41	9	/	/	/	/
COc1ccc(NC(=O)N2CCCCN3[C@H](CO)[C@@H](c4ccc(C5=CCCCC5)cc4)[C@H]3C2)cc1	117*	-35	42	105*	90	29	105*
COc1cccc(-c2ccc3c(c2)[C@H]2[C@H](CCN2C(=O)c2cccc(F)c2)[C@@H](CO)N3)c1	76	-38	4	/	/	/	/
CC(C)NC(=O)N(C)C[C@@H]1Oc2c(cccc2N(C)C)C(=O)N([C@@H](C)CO)C[C@@H]1C	20	7	2	/	/	/	/
C[C@H](CO)N1C[C@H](C)[C@@H](CN(C)C(=O)c2cc(Cl)cc(Cl)c2)OCc2ccccc2-c2c(n(C)c3ccccc23)C1=O	/	-37	3	/	/	/	/
COc1ccc(NC(=O)Nc2ccc3c(c2)C(=O)N([C@@H](C)CO)C[C@H](C)[C@@H](CN(C)S(=O)(=O)c2ccc(C)cc2)OCCCC[C@H](C)O3)cc1	102*	-70	/	105*	34	-3	4
C[C@@H]1CN([C@@H](C)CO)C(=O)c2cccc(NC(=O)C3CCCCC3)c2O[C@H]1CN(C)Cc1ccc(Oc2ccccc2)cc1	104	-67	/	/	/	/	/
C[C@H](CO)N1C[C@H](C)[C@H](CN(C)C(=O)Nc2ccc(F)cc2)OCCCC[C@H](C)Oc2ccc(NC(=O)Nc3ccc(C(F)(F)F)cc3)cc2C1=O	98*	10	0	91	109*	19	18
CO[C@@H]1CN(C)C(=O)c2cc(NC(=O)c3ccc(-c4ccccc4)cc3)ccc2OC[C@H](C)NC[C@@H]1C	/	-76	/	/	/	/	/
O=C(N[C@H]1CC[C@@H](CCn2cc(-c3ccccc3F)nn2)O[C@H]1CO)c1ccc2c(c1)OCO2	112*	-57	/	10	3	-2	22
COc1ccc(NC(=O)Nc2ccc3c(c2)C(=O)N([C@@H](C)CO)C[C@H](C)[C@H](CN(C)Cc2ccccc2)OCCCC[C@@H](C)O3)cc1	89	-56	7	/	/	/	/
C[C@H]1CN([C@@H](C)CO)C(=O)c2cc(C#Cc3ccccc3F)cnc2O[C@@H]1CN(C)S(C)(=O)=O	70	-20	/	/	/	/	/
CNC[C@H]1OCCCC[C@@H](C)Oc2ccc(NS(=O)(=O)c3cccs3)cc2C(=O)N([C@@H](C)CO)C[C@H]1C	62	8	0	/	/	/	/
COc1cccc(S(=O)(=O)N2CCCCN3[C@H](CO)[C@H](c4ccc(-c5cccnc5)cc4)[C@H]3C2)c1	110*	-38	-9	97*	66	33	35*
CCC(=O)N1[C@@H]2c3ccc(C4=CCCC4)c(=O)n3C[C@H]1[C@H](CO)[C@H]2C(=O)N[C@@H](C)c1ccccc1	73	-8	0	/	/	/	/
COCC(=O)N(C)C[C@@H]1Oc2cc(-c3ccccc3F)ccc2S(=O)(=O)N([C@@H](C)CO)C[C@H]1C	/	8	-2	/	/	/	/
COc1ccc(CNC(=O)C[C@H]2C[C@H]3c4cc(NS(=O)(=O)c5ccc(F)cc5)ccc4O[C@H]3[C@@H](CO)O2)cc1	-13	-19	0	/	/	/	/
COc1ccc2c3c(n(C)c2c1)[C@@H](CO)N(C(=O)c1ccc(F)cc1)CC31CN(CC2CC2)C1	/	-72	8	/	/	/	/
